Measurements: PubChem BioAssay (EPA / NIEHS)
Records with an inconclusive call do not appear. Calls of active or inactive are those of the source. How the source made its calls: active means hit-call score of the fitted dose curve at least 0.9, where 1 is the maximum; inconclusive means response in the unintended direction; inactive means score below 0.9.

Test: CLD_ACTIN_24hr: CellzDirect (CLD) Gene Expression Assay for Baseline Control (Actin) at 24 hours (AID 2283670)
Procedure: CLD_24hr is a cell-based, multiplexed-readout assay that uses hepatocyte, a human liver primary cell, with measurements taken at 24 hours after chemical dosing in a 96-well plate.CLD_ACTIN_24hr is one of 16 assay component(s) measured or calculated from the CLD_24hr assay. It is designed to make measurements of mRNA induction, a form of inducible reporter, as detected with chemiluminescence signals by Quantitative Nuclease Protection Assay (qNPA) technology.Data from the assay component CLD_ACTIN_24hr was analyzed at the endpoint, CLD_ACTIN_24hr, in the positive analysis fitting direction relative to DMSO as the negative control and baseline of activity. Using a type of inducible reporter, gain-of-signal activity can be used to understand changes in the reporter gene as they relate to the gene ACTA1. Furthermore, this assay endpoint can be referred to as a secondary readout, because this assay has produced multiple assay endpoints where this one serves a background control function. To generalize the intended target to other relatable targets, this assay endpoint is annotated to the background measurement intended target family, where subfamily is baseline control.
Human hepatocyte cultures were treated daily for two consecutive days with fresh dosing solutions containing appropriate concentrations of the 320 ToxCast chemicals (chemical identities were blinded to CellzDirect and other ToxCast collaborators), vehicle control (0.2% DMSO), and positive control inducers as summarized in Table 1. Due to the large number of treatment groups and chemicals examined, the ToxCast chemicals were divided into two groups (spanning two independent cultures of hepatocytes from separate donor preparations (Hu778: ToxCast plates 1 and 2; Hu776: ToxCast plates 3 and 4). Each preparation of human hepatocyte cultures was treated with respective vehicle control, medium only control, set of six positive controls/reference chemicals for the five hepatic receptor pathways, and a subset of eight of the ToxCast chemicals (indoxacarb, pyrithiobac-sodium, norflurazon, cyhalofop-butyl, methomyl, thiram, acetochlor, and propiconazole). These replicate data, coupled with internal replicates designed within the blinded ToxCast chemical library, provided additional data to evaluate interindividual differences between hepatocyte preparations and their potential impact on chemical profiles.Cell morphology and integrity were evaluated using phase-contrast microscopy as an indicator of hepatocyte cell health (Tyson & Green, 1987). Cultures for each treatment group (i.e., media, vehicle [0.2% DMSO], positive control inducers [multiple concentrations], and the ToxCast chemicals [multiple concentrations]) were observed and cell morphology was assessed relative to vehicle control cultures at each harvest time point (0, 6, 24, or 48 h). […] Images were evaluated at the conclusion of the study to assess changes in cell integrity and account for the effects of chemical exposure on uncharacteristic changes in concentration-dependent gene expression profiles. The results from these determinations of apparent cytotoxicity were annotated (yes/no) alongside the corresponding qNPA data for reference.At the conclusion of each treatment period, hepatocyte cultures (96-well) were washed with 1 volume of HBSS, lysed by addition of 25 ul ArrayPlate lysis buffer (HTG, Tucson, AZ), and 70 ul/well of Denaturation Oil, denatured by incubation at 95C for 10 min, and frozen at approximately -70C until analysis by nuclease protection assay (qNPA) (Roberts et al., 2007). For qNPA analysis, cell lysates were thawed at 50C for approximately 30 min, qNPA probes were added, and samples were incubated at 95C for 10 min to begin the detection process by denaturing the target RNA, dissociating the duplexes and secondary structure hybridization. At the conclusion of the hybridization period, S1 nuclease reagent was added to each sample to digest all nonprotected nucleotides at 50C for 60-90 min. […]

Row | Compound | outcome
1 | Cc1nn(-c2cc(NS(C)(=O)=O)c(Cl)cc2Cl)c(=O)n1C(F)F | inactive
2 | CC[C@H](C)[C@H]1O[C@]2(C=C[C@@H]1C)C[C@@H]1C[C@@H](C/C=C(\C)[C@@H](O[C@H]3C[C@H](OC)[C@@H](O[C@H]4C[C@H](OC)[C@@H](NC)[C@H](C)O4)[C@H](C)O3)[C@@H](C)/C=C/C=C3\CO[C@@H]4[C@H](O)C(C)=C[C@@H](C(=O)O1)[C@]34O)O2 | inactive
3 | CN(C)NC(=O)CCC(=O)O | inactive
4 | CNC(=O)ON=C(SC)C(=O)N(C)C | inactive
5 | C[Si](Cn1cncn1)(c1ccc(F)cc1)c1ccc(F)cc1 | inactive
6 | Cc1ccn2nc(S(=O)(=O)Nc3c(F)cccc3F)nc2n1 | inactive
7 | C[N+]1(C)CCCCC1 | inactive
8 | FC(F)C(F)(F)OCC(Cn1cncn1)c1ccc(Cl)cc1Cl (stereo unspecified) | inactive
9 | CNC(=O)ON=C(C)SC | inactive
10 | CCOP(=S)(OCC)SCCSCC | inactive
11 | CSc1nnc(C(C)(C)C)c(=O)n1N | inactive
12 | CCc1cnc(C2=NC(C)(C(C)C)C(=O)N2)c(C(=O)O)c1 (stereo unspecified) | inactive
13 | N#CSCSC#N | inactive
14 | Nc1nc(N)nc(NC2CC2)n1 | inactive
15 | COP(=O)(NC(C)=O)SC (stereo unspecified) | inactive
16 | CCC(=NOC/C=C/Cl)C1=C(O)CC(C2CCOCC2)CC1=O (stereo unspecified) | inactive

Row | Compound | outcome
17 | CN(C)[C@@H]1C(=O)C(C(N)=O)=C(O)[C@@]2(O)C(=O)C3=C(O)c4c(O)cccc4[C@@](C)(O)[C@H]3[C@H](O)[C@@H]12 | inactive
18 | COP(=O)(OC)OC(Br)C(Cl)(Cl)Br (stereo unspecified) | inactive
19 | CNC(=O)Oc1cccc2c1OC(C)(C)O2 | inactive
20 | CCCCOC(=O)[C@@H](C)Oc1ccc(Oc2ccc(C#N)cc2F)cc1 | inactive
21 | S=C1NCCN1 | inactive
22 | O=c1ccc(=O)[nH][nH]1 | inactive
23 | CC1(C(=O)Nc2ccc(O)c(Cl)c2Cl)CCCCC1 | inactive
24 | CCOP(=S)(OCC)Oc1ccc2c(C)c(Cl)c(=O)oc2c1 | inactive
25 | CN1COCN(Cc2cnc(Cl)s2)C1=N[N+](=O)[O-] | inactive
26 | COc1cccc(C(=O)NN(C(=O)c2cc(C)cc(C)c2)C(C)(C)C)c1C | inactive
27 | CCc1cccc(C)c1N(C(=O)CCl)C(C)COC (stereo unspecified) | inactive
28 | CON=C(C(=O)OC)c1ccccc1CON=C(C)c1cccc(C(F)(F)F)c1 | inactive
29 | CC(Oc1cccc(Cl)c1)C(=O)O (stereo unspecified) | inactive
30 | COP(=O)(OC)C(O)C(Cl)(Cl)Cl (stereo unspecified) | inactive
31 | CSC1=N[C@@](C)(c2ccccc2)C(=O)N1Nc1ccccc1 | inactive
